# In PubChem BioAssay AID1852 (Sanford-Burnham Center for Chemical Genomics, 2009):
# Screen size: about 2,500 compounds; about 1,100 (44%) were called active.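 The calls were made as follows: active = inhibition above 50% at 4 µM in the single-point screen; inactive = inhibition of 50% or less.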 So high a share suggests a set chosen from earlier hits. The list shows a part of the results.
# Test: TNF-a-driven NF-kB reporter inhibitors, primary screen, selectivity assay for NOD1/NOD2 signaling inhibitor project, cell-based, HEK293T NF-kB-Luc, luminescence (AID 1852)
# Settings: TNF-a induced, 14 h, at 4 µM, hits give high values
row,Compound,inhibition
1,O=C(CCl)N1N=C(c2ccco2)CC1c1ccco1 (configuration not stated),58.9% (active)
2,CCOC(=O)c1sc2ccccc2c1OC(=O)c1ccc(C)cc1,17.4% (inactive)
3,Nc1ncc([N+](=O)[O-])c(N2CCCCCC2)n1,86.3% (active)
4,COc1ccc(CCNC(=O)c2ccc3c(c2)N(Cc2ccccc2)CCS3)cc1OC,-41.1% (inactive)
5,C/C(=N\NC(=O)C(C)Oc1ccc([N+](=O)[O-])cc1)c1ccccn1 (configuration not stated),103% (active)
6,Cc1ccc(-c2c(C#N)c(N)n3c(nc4ccccc43)c2C#N)cc1,33.8% (inactive)
7,Cc1ccccc1C(=O)N1CCN(c2ccc(NC(=O)c3ccc4c(c3)OCCO4)cc2)CC1,-3.1% (inactive)
8,Cc1nc2ccccc2c(C)c1C(=O)c1ccc(F)cc1,66% (active)
9,Cc1oc(-c2cccc3ccccc23)nc1CN1CCN(c2ncnc3ccccc23)CC1,43% (inactive)
10,CC(/C=C/c1ccccc1)=N/NC(=O)c1cc([N+](=O)[O-])cc([N+](=O)[O-])c1,102% (active)
11,O=S(=O)(Nc1cccc(-c2cn3cccnc3n2)c1)c1ccc(-c2ccccc2)cc1,20.8% (inactive)
12,Cc1ccc(C(=O)Nc2ncc([N+](=O)[O-])s2)cc1,3.8% (inactive)
13,CCN1C(=O)/C(=C/c2nc3ccccc3c(=O)n2-c2ccc(C)cc2)c2ccccc21,23.6% (inactive)
14,CCCn1c(NC(=O)c2ccc(Cl)c(S(=O)(=O)N3CCCC3)c2)nc2ccccc21,24.9% (inactive)
15,Cc1ccc(-n2ncc3c2CCCC3NC(=O)c2ocnc2C)cc1C (configuration not stated),49.3% (inactive)
16,CCCCCCc1cc2cc(-c3nnc(-c4ccccc4O)o3)c(=O)oc2cc1O,22.1% (inactive)
17,Cc1ccc(-c2nn(CCC(=O)O)cc2/C=C\C(=O)c2ccc(Br)cc2)cc1,94.7% (active)
18,Cc1cc(NC(=S)NC(=O)/C=C/c2ccc(S(=O)(=O)N3CCOCC3)cc2)ccc1Br,-18.3% (inactive)
19,Cc1ccc(S(=O)(=O)c2ncccc2[N+](=O)[O-])cc1,52.6% (active)
20,CC(=C/c1ccccc1)/C=N/n1c(-c2ccncc2)n[nH]c1=S,94.4% (active)
21,O=[N+]([O-])c1ccc(O)c(Nc2ncnc3ccc(Br)cc23)c1,14.6% (inactive)
22,COC(=O)c1ccc(NC(=O)c2nc(S(=O)(=O)Cc3cccc(C)c3)ncc2Cl)cc1,47.3% (inactive)
23,CC1=CCCC(C)(C)C1/C=C/C(C)=N/NC(=O)c1ccncc1 (configuration not stated),59.7% (active)

row,Compound,inhibition
1,Cc1ccccc1N(Cc1cc(=O)[nH]c2ccccc12)C(=O)CCl,105% (active)
2,Cc1ccc(NC(=O)c2ccccc2NS(=O)(=O)c2ccc(Cl)s2)cc1S(=O)(=O)N1CCOCC1,84.3% (active)
3,Cc1cc(/C=N/Nc2ncnc(N)c2[N+](=O)[O-])c(C)n1-c1ccccc1,3.7% (inactive)
4,Cc1sc2nc(-c3ccccn3)[nH]c(=O)c2c1-c1ccccc1,37.1% (inactive)
5,COc1cc(C(=O)Nc2sc3c(c2C(=O)NCc2ccco2)CCCC3)cc(OC)c1OC,-39.2% (inactive)
6,COc1ccccc1N1CCN(C(=S)Nc2ccc3nc(N4CCOCC4)cc(C)c3c2)CC1,38.6% (inactive)
7,CCOC(=O)c1sc(NC(=O)c2cc(-c3ccccc3C)nc3ccccc23)c(C#N)c1C,92.5% (active)
8,CCOc1ccc(/C=C/C(O)=C2/C(=O)N(C)C3(C)CC2c2ccccc2O3)cc1OC (configuration not stated),51.8% (active)
9,O=C(NC1CCCCC1)N1CCN(c2nc(-c3ccccc3)cs2)CC1,48.4% (inactive)
10,COC(=O)CCn1nnc(-c2ccc(C(C)C)cc2)n1,71.7% (active)
11,CC(=O)c1ccc(N2CCN(S(=O)(=O)c3ccc4c(c3)CC(C)N4C(=O)C3CC3)CC2)cc1 (configuration not stated),23.2% (inactive)
12,Cc1cccc(N2CCN(C(=O)CCCCCn3c(=S)[nH]c4ccc(N5CCOCC5)cc4c3=O)CC2)c1C,-10.2% (inactive)
13,Cc1sc(NC(=O)c2ccccc2)c(C(c2ccccn2)N2CCN(CCO)CC2)c1C (configuration not stated),51.9% (active)
14,Fc1cccc(NC(=S)NNc2c3ccccc3nc3ccccc23)c1,20.7% (inactive)
15,CCOc1cccc(-c2c(C(=O)N/N=C(\C)c3ccccn3)nnn2-c2nonc2N)c1,66.7% (active)
16,COc1ccc(NC(=O)/C(Cl)=C(/Cl)S(=O)Cc2ccccc2Cl)cn1 (configuration not stated),98.2% (active)
17,Cc1ccccc1C(=O)N1CCN(c2ccccn2)CC1,48.2% (inactive)
18,O=C(Nc1nc(-c2ccccc2)cs1)C1CCCN(S(=O)(=O)c2ccccc2)C1 (configuration not stated),87.9% (active)
19,COCC1CCN(C(=O)c2cc(COc3ccc4ncccc4c3)on2)CC1,40.2% (inactive)
20,O=C(CCl)N(c1ccccc1)c1c[nH]c2ccccc12,103% (active)
21,O=C(Nc1nc(-c2ccccc2)cs1)c1ccc2c(=O)n3c(nc2c1)CCCCC3,106% (active)
22,COc1ccc(NC(=O)c2c(Nc3ccccc3)sc(C(=O)c3ccc(F)cc3)c2N)cc1,10% (inactive)
23,CN(C)S(=O)(=O)c1ccc(-c2csc(N/N=C/c3ccco3)n2)cc1,99.8% (active)

row,Compound,inhibition
1,CC(=O)Nc1ccc2nc(NC(=O)c3ccc([N+](=O)[O-])o3)sc2c1,18.3% (inactive)
2,O=C(NCc1cccnc1)/C(=C/c1ccc(-c2cccc(Cl)c2)o1)S(=O)(=O)c1ccccc1,99.5% (active)
3,CCCc1nnc(NC(=O)c2nc(S(=O)(=O)Cc3cccc(C)c3)ncc2Cl)s1,61.3% (active)
4,C/C(=N\NC(=O)c1cc(Br)ccc1O)c1ccccn1,25.1% (inactive)
5,Cc1nc(N2CCC(C(N)=O)CC2)c2c(-c3cccs3)csc2n1,57.4% (active)
6,Cc1ccc(NS(=O)(=O)c2ccc3c(c2)C(=O)c2ccccc2C3=O)c(C)c1,2.1% (inactive)
7,CCN(CC)C(=O)c1oc2ccc(S(=O)(=O)N3CC(C)CC(C)C3)cc2c1C (configuration not stated),31.2% (inactive)
8,C=CCN1C(=O)/C(=C/c2ccc(OC(C)=O)c(OCC)c2[N+](=O)[O-])SC1=S,56.7% (active)
9,CCOc1ccc(/C=C2\C(=O)c3ccccc3OC2c2ccccc2)cc1 (configuration not stated),-5.4% (inactive)
10,Cc1oc2c(c1C(=O)c1ccccc1)C(=O)C(=O)c1ccccc1-2,104% (active)
11,COc1ccc(C(C(=O)NC2CCCCC2)N(C(=O)CCl)c2ccc(Cl)cc2)cc1 (configuration not stated),20.4% (inactive)
12,C/C(=N\NC(=O)c1cc2ccccc2cc1O)c1ccccn1,-5.1% (inactive)
13,CC(NC(=O)OCc1ccccc1)C(=O)Oc1cc2oc(=O)cc(-c3ccccc3)c2cc1Cl (configuration not stated),55.2% (active)
14,CCCN(CCC)c1ncnc2nc[nH]c12,83.4% (active)
15,COc1ccc(C2(c3ccc(OC)cc3)NC(=O)N(CC(=O)Nc3ccc(C(N)=O)cc3)C2=O)cc1,59.3% (active)
16,O=[N+]([O-])c1ccc(O)c(/C=N/Nc2nc3ccccc3[nH]2)c1,67.8% (active)
17,O=C(c1ccc(S(=O)(=O)Cc2ccccc2Cl)c([N+](=O)[O-])c1)N1CCN(c2ccccn2)CC1,58.6% (active)
18,Cc1ccc(-n2ncc3c2CCCC3NC(=O)c2cnccn2)cc1C (configuration not stated),37.7% (inactive)
19,O=C(COc1ccc(Cl)cc1)Nc1nc(-c2ccc(S(=O)(=O)N3CCOCC3)cc2)cs1,26.4% (inactive)
20,Cc1cc(/C=C2\SC(=S)N(C)C2=O)c(C)n1-c1ccc(O)cc1,24.7% (inactive)
21,Cc1ccc(C(=O)Nc2ccccc2-c2ccccc2)cc1[N+](=O)[O-],75.4% (active)
22,O=C(COc1ccc(Br)cc1Cl)NC(=S)N1CCc2ccccc21,104% (active)
23,C/C(=N\NC(=O)c1cc(-c2cccs2)nc2ccccc12)c1ccccn1,106% (active)

row,Compound,inhibition
1,COc1ccc(-c2cn(-c3ccc(C)cc3C)c(=S)[nH]2)cc1OC,18.3% (inactive)
2,Cc1nc([N+](=O)[O-])c(Br)n1Cc1ccc(Cl)c(Cl)c1,7.2% (inactive)
3,Nc1ncncc1-c1ccc2ccccc2c1,16.7% (inactive)
4,Cc1ccc(Nc2cc(C)nn2-c2nc(C)cc(=O)[nH]2)cc1,107% (active)
5,CN(C(=O)C(C)(C)C)c1ccc(OCC(=O)N2CCc3ccccc3C2)cc1,41.9% (inactive)
6,CCN1/C(=C/C=C/C=C/C=C/c2sc3ccccc3[n+]2CC)Sc2ccccc21,62.2% (active)
7,CC(=O)c1cn(CCOc2cc(C)ccc2C)c2ccccc12,60.4% (active)
8,COc1ccc(C)cc1S(=O)(=O)N(CC(=O)Nc1cccc([N+](=O)[O-])c1)c1ccc(C)cc1,16.5% (inactive)
9,Cc1noc2ncnc(N3CCN(c4cccc(Cl)c4)CC3)c12,19% (inactive)
10,COc1cccc(C(C)NC(=O)Nc2ccccc2Cl)c1 (configuration not stated),37.3% (inactive)
11,Cc1ccc(C(=O)Nc2ccccc2N2CCCCC2)cc1[N+](=O)[O-],-17.9% (inactive)
12,COC(=O)c1ccc2c(c1)C(C)(C)C(/C=C/c1ccccc1O)=[N+]2C,-7.6% (inactive)
13,CC(C)(C)OC(=O)N[C@@H](Cc1ccccc1)c1nnc(S(=O)(=O)Cc2cccc(F)c2)o1,-10.8% (inactive)
14,C=CCN(c1ccccc1OC)S(=O)(=O)c1ccc(Cl)c(C(=O)Nc2ccc(N3CCOCC3)cc2)c1,25.4% (inactive)
15,Cc1oc2c(F)c(F)c(F)c(F)c2c1S(=O)(=O)Nc1cccc(C(F)(F)F)c1,87.4% (active)
16,CC(C)C1Nc2c(O)cc(Cl)c([N+](=O)[O-])c2C2C=CCC21 (configuration not stated),74.1% (active)
17,Brc1ccc2ncnc(NCc3cccnc3)c2c1,65.2% (active)
18,O=C(Nc1ccc(N2CCN(C(=O)c3ccccc3F)CC2)cc1)c1cncc(Br)c1,72.9% (active)
19,O=C1c2cccc(OCC(=O)N3CCCc4ccccc43)c2CCN1Cc1ccc(Br)cc1,-77.8% (inactive)
20,COc1cc(C2CC(c3cccs3)=NN2C(=O)CCl)ccc1OC(F)F (configuration not stated),40.7% (inactive)
21,Cc1cc(NC(=O)c2cccs2)n(-c2nc3ccccc3[nH]2)n1,35.4% (inactive)
22,Cc1cccc(/C=C(\c2nc3ccccc3[nH]2)S(=O)(=O)c2ccccc2)c1,82.2% (active)
23,COc1ccc(-c2nc(CN3CCN(c4ncnc5ccccc45)CC3)c(C)o2)c(OC)c1,23.9% (inactive)
